The supplement of paper PMC6897291
Counter-ions that a name gives are not always drawn.

How the values were obtained:
RIVA [1] = assay: growth inhibition by drug plus 177Lu-lilotomab satetraxetan (1 - RLU/untreated control) (fraction); higher = stronger inhibition; settings: 177Lu-lilotomab satetraxetan 0.5 ug/ml
Summary of the method: (§1)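 Plates pre-printed with the Selleck Cambridge Cancer Compound library at 10/100 nM (RIVA) or 10/1,000 nM (U-2932) received 3,000 cells/well. These cells had been washed after 18 h untreated or with a radiolabelled anti-CD37 antibody conjugate (~600 MBq/mg; 0.5 µg/ml RIVA, 1 µg/ml U-2932). Growth inhibition was obtained from RealTime-Glo luminescence in relation to untreated no-drug wells. Each daily read from day 3, taken after 1 h at 37°C, was converted as 1 − RLU/mean of 48 such wells per plate.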

U-2932 [2] = assay: growth inhibition by drug alone (1 - RLU/untreated control) (fraction); higher = stronger inhibition; settings: 177Lu-lilotomab satetraxetan 0 ug/ml
Summary of the method: as §1

RIVA [3] = assay: as above; settings: 177Lu-lilotomab satetraxetan 0 ug/ml
Summary of the method: as §1

U-2932 [4] = assay: growth inhibition by drug plus 177Lu-lilotomab satetraxetan (1 - RLU/untreated control) (fraction); higher = stronger inhibition; settings: 177Lu-lilotomab satetraxetan 1 ug/ml
Summary of the method: as §1

SMILES	growth inhibition by drug plus 177Lu-lilotomab satetraxetan (RIVA [1]; 100 nM, time (day): 5)	growth inhibition by drug plus 177Lu-lilotomab satetraxetan (RIVA [1]; 100 nM, time (day): 6)	growth inhibition by drug alone (U-2932 [2]; 10 nM, time (day): 3)	growth inhibition by drug alone (U-2932 [2]; 10 nM, time (day): 4)	growth inhibition by drug alone (U-2932 [2]; 10 nM, time (day): 5)	growth inhibition by drug alone (U-2932 [2]; 10 nM, time (day): 6)	growth inhibition by drug alone (U-2932 [2]; 1000 nM, time (day): 3)	growth inhibition by drug alone (U-2932 [2]; 1000 nM, time (day): 4)	growth inhibition by drug alone (U-2932 [2]; 1000 nM, time (day): 5)	growth inhibition by drug alone (U-2932 [2]; 1000 nM, time (day): 6)	growth inhibition by drug alone (RIVA [3]; 10 nM, time (day): 3)	growth inhibition by drug alone (RIVA [3]; 10 nM, time (day): 4)	growth inhibition by drug alone (RIVA [3]; 10 nM, time (day): 5)	growth inhibition by drug alone (RIVA [3]; 10 nM, time (day): 6)	growth inhibition by drug alone (RIVA [3]; 100 nM, time (day): 3)	growth inhibition by drug alone (RIVA [3]; 100 nM, time (day): 4)	growth inhibition by drug alone (RIVA [3]; 100 nM, time (day): 5)	growth inhibition by drug alone (RIVA [3]; 100 nM, time (day): 6)	growth inhibition by drug plus 177Lu-lilotomab satetraxetan (U-2932 [4]; 10 nM, time (day): 3)	growth inhibition by drug plus 177Lu-lilotomab satetraxetan (U-2932 [4]; 10 nM, time (day): 4)	growth inhibition by drug plus 177Lu-lilotomab satetraxetan (U-2932 [4]; 10 nM, time (day): 5)	growth inhibition by drug plus 177Lu-lilotomab satetraxetan (U-2932 [4]; 10 nM, time (day): 6)	growth inhibition by drug plus 177Lu-lilotomab satetraxetan (U-2932 [4]; 1000 nM, time (day): 3)	growth inhibition by drug plus 177Lu-lilotomab satetraxetan (U-2932 [4]; 1000 nM, time (day): 4)	growth inhibition by drug plus 177Lu-lilotomab satetraxetan (U-2932 [4]; 1000 nM, time (day): 5)	growth inhibition by drug plus 177Lu-lilotomab satetraxetan (U-2932 [4]; 1000 nM, time (day): 6)	growth inhibition by drug plus 177Lu-lilotomab satetraxetan (RIVA [1]; 10 nM, time (day): 3)	growth inhibition by drug plus 177Lu-lilotomab satetraxetan (RIVA [1]; 10 nM, time (day): 4)	growth inhibition by drug plus 177Lu-lilotomab satetraxetan (RIVA [1]; 10 nM, time (day): 5)	growth inhibition by drug plus 177Lu-lilotomab satetraxetan (RIVA [1]; 10 nM, time (day): 6)	growth inhibition by drug plus 177Lu-lilotomab satetraxetan (RIVA [1]; 100 nM, time (day): 3)	growth inhibition by drug plus 177Lu-lilotomab satetraxetan (RIVA [1]; 100 nM, time (day): 4)
CO[C@H]1/C=C\C=C(/C)C(=O)NC2=CC(=O)C(NCCN(C)C)=C(C[C@@H](C)C[C@H](OC)[C@H](O)[C@@H](C)/C=C(\C)[C@@H]1OC(N)=O)C2=O [17-DMAG HCl (Alvespimycin)]	0.982	0.987	–	–	–	–	–	–	–	–	–	–	–	–	–	–	–	–	–	–	–	–	–	–	–	–	–	–	–	–	–	–
CC[C@H]1OC(=O)[C@H](C)[C@@H](O[C@H]2C[C@@](C)(OC)[C@@H](O)[C@H](C)O2)[C@H](C)[C@@H](O[C@@H]2O[C@H](C)C[C@H](N(C)C)[C@H]2O)[C@](C)(O)C[C@@H](C)CN(C)[C@H](C)[C@@H](O)[C@]1(C)O [Azithromycin (Zithromax)]	0.576	0.561	0.204	0.13	0.0304	-0.0338	0.0821	0.11	0.0532	-0.0307	0.16	0.206	0.16	0.0424	0.0514	0.129	0.0797	-0.0131	0.138	0.178	0.198	0.299	0.0676	0.168	0.163	0.224	0.526	0.619	0.633	0.639	0.499	0.586
CCC(CC)CC1(C(=O)Nc2ccccc2SC(=O)C(C)C)CCCCC1	0.462	0.476	0.0325	0.00234	0.00914	0.0506	-0.0537	-0.0604	-0.0741	-0.00871	-0.0908	-0.101	-0.128	-0.174	-0.0374	-0.15	-0.166	-0.178	0.00638	0.0745	0.111	0.2	-0.0639	-0.00533	0.0344	0.206	0.496	0.541	0.564	0.567	0.369	0.456
Cn1nnc2c(C(N)=O)ncn2c1=O [Temozolomide]	0.53	0.509	0.0892	0.0648	-0.0333	-0.0967	-0.0354	0.0378	-0.0162	-0.101	0.0977	0.0337	-0.0714	-0.291	0.0972	0.055	0.0367	-0.03	0.00136	0.0294	0.0193	0.0893	-0.0214	0.119	0.126	0.194	0.398	0.513	0.538	0.549	0.493	0.527
CCc1cc(-c2n[nH]c(C)c2-c2ccc3c(c2)OCCO3)c(O)cc1O	0.473	0.48	0.113	0.047	-0.0381	-0.212	0.0202	-0.0494	-0.116	-0.126	-0.0752	-0.183	-0.489	-0.797	-0.563	-0.433	-0.46	-0.629	0.0102	0.053	0.0491	0.0788	0.0475	0.0422	0.0841	0.183	0.478	0.547	0.565	0.581	0.363	0.462
COc1ccc2c3n(c(=NC(=O)c4cccnc4)nc2c1OC)CCN3	0.551	0.551	0.1	0.0853	-0.0391	-0.132	0.165	0.128	0.0515	0.0321	0.159	0.0605	-0.0752	-0.345	0.0975	0.0435	0.0156	-0.048	0.021	0.066	0.0894	0.178	0.192	0.175	0.166	0.278	0.429	0.534	0.559	0.569	0.482	0.53
CC(C)(C)c1[nH]cnc1/C=c1\[nH]c(=O)/c(=C/c2ccccc2)[nH]c1=O [NPI-2358 (Plinabulin)]	0.972	0.976	0.142	0.0848	0.0507	-0.0221	0.964	0.971	0.974	0.98	0.00478	-0.0503	-0.112	-0.272	0.941	0.953	0.959	0.963	0.0693	0.123	0.165	0.213	0.968	0.975	0.98	0.984	0.505	0.546	0.548	0.574	0.955	0.967
Cc1[nH]c(/C=C2\C(=O)Nc3ccc(S(=O)(=O)N(C)c4cccc(Cl)c4)cc32)c(C)c1C(=O)N1CCN(C)CC1	0.528	0.523	-0.0104	0.00253	-0.0727	-0.198	-0.0486	-0.0391	-0.0232	0.0376	-0.187	-0.174	-0.209	-0.352	-0.317	-0.305	-0.286	-0.342	-0.0184	0.0537	0.0856	0.0845	-0.011	0.0937	0.135	0.249	0.489	0.536	0.543	0.552	0.412	0.518
CN[C@@H](C)C(=O)N[C@H]1CN(C(=O)CC(C)C)CC[C@H]2CC[C@@H](C(=O)NC(c3ccccc3)c3ccccc3)N2C1=O	0.567	0.544	0.0554	0.0151	-0.0459	-0.197	-0.059	-0.0374	-0.0798	-0.0575	0.00534	-0.116	-0.171	-0.417	-0.168	-0.227	-0.25	-0.406	-0.0234	-0.00591	0.0157	0.0545	-0.0193	0.0475	0.055	0.159	0.456	0.56	0.581	0.599	0.456	0.551
Cc1nn(-c2ccccc2)c(C)c1C=NN1CCN(Cc2ccccc2)CC1	0.397	0.389	0.0133	0.025	0.0751	0.189	-0.168	-0.0669	-0.0956	-0.16	-0.144	-0.164	-0.201	-0.467	-0.163	-0.151	-0.201	-0.307	-0.0548	-0.0219	0.00875	0.104	-0.251	-0.05	-0.0247	-0.0474	0.275	0.414	0.437	0.459	0.295	0.4
COc1cccc2c1C(=O)c1c(O)c3c(c(O)c1C2=O)C[C@@](O)(C(=O)CO)C[C@@H]3O[C@H]1C[C@H](N)[C@H](O)[C@H](C)O1 [Doxorubicin (Adriamycin)]	0.952	0.968	0.258	0.293	0.356	0.433	0.974	0.983	0.986	0.988	0.198	0.324	0.365	0.391	0.62	0.794	0.872	0.915	0.422	0.492	0.589	0.687	0.979	0.986	0.989	0.99	0.831	0.879	0.909	0.933	0.869	0.928
N#CCNC(=O)c1ccc(-c2ccnc(Nc3ccc(N4CCOCC4)cc3)n2)cc1	0.447	0.446	-0.0265	-0.0512	-0.0373	0.104	-0.161	-0.159	-0.134	0.0156	-0.164	-0.233	-0.267	-0.364	-0.378	-0.377	-0.416	-0.56	-0.0778	-0.021	0.0189	0.13	0.143	0.174	0.206	0.384	0.481	0.53	0.555	0.562	0.347	0.434
Nc1nc(Cl)nc2c1ncn2[C@@H]1O[C@H](CO)[C@@H](O)[C@@H]1F [Clofarabine]	0.943	0.959	0.0673	0.0292	-0.0979	-0.0594	0.929	0.958	0.972	0.979	-0.085	-0.0539	-0.15	-0.383	0.384	0.685	0.781	0.827	0.00886	0.0897	0.102	0.0953	0.925	0.961	0.977	0.985	0.51	0.568	0.575	0.586	0.872	0.923
C#Cc1cccc(Nc2ncnc3cc(OC)c(OCCCCCCC(=O)NO)cc23)c1	0.926	0.923	-0.0221	-0.0137	-0.0216	0.0129	0.966	0.973	0.975	0.978	-0.19	-0.225	-0.209	-0.242	0.881	0.779	0.749	0.672	-0.132	-0.086	-0.0994	-0.0508	0.971	0.977	0.981	0.984	0.365	0.467	0.495	0.496	0.935	0.924
Cc1cccc(-c2[nH]c(C(C)(C)C)nc2-c2ccc3nccnc3c2)n1	0.434	0.447	0.121	0.0591	-0.0391	-0.0718	0.0282	0.0616	0.0184	-0.0529	-0.0404	-0.00935	-0.0953	-0.422	-0.418	-0.28	-0.32	-0.559	0.0382	0.108	0.172	0.201	0.0486	0.0781	0.126	0.19	0.595	0.633	0.644	0.65	0.316	0.428
